MPTP inh = blocks calcium-induced mitochondrial swelling; inhibition, % at 10 µM; isolated mouse mitochondria, Ca2+ swelling absorbance, 30 min; 360,000 compounds, 1.4% hits;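 active means inhibition of 50% or more, scaled per plate between neutral and stimulator controls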
Calb FLC = affects C. albicans growth with fluconazole; C. albicans CaCi-2 (fluconazole-resistant clinical isolate) + fluconazole, Alamar Blue growth, 48 h; growth inhibition, % (concentration not given with the values); 300,000 compounds, 0.57% hits;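 active means growth inhibition above about 58% in most replicates, limit read from the data, passing the limit was not always enough; inconclusive means exactly half the replicates above a set limit; inactive means most replicates below a set limit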;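 further: all wells also contain fluconazole at 8 µg/ml as a sub-toxic cotreatment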
Beta apoptosis = blocks beta cell apoptosis; INS-1E cytokine-induced death, ATP luminescence, 48 h; percent of positive-control rescue, neutral wells zero; protection from apoptosis, % (no concentration beside the values); 300,000 compounds, 0.8% hits; AID 435005;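 active means Every replicate reaches about 75%, or at least half do and their mean reaches it too, limit read from the data; inconclusive means At least half of replicates reach the limit but their mean does not; inactive means Under half of replicates reach the limit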;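 further: higher means more ATP so stronger rescue from cytokine killing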
SKKanGAS inh = SKKanGAS growth inhibition; inhibition, % at 7.5 µM; S. pyogenes SKKanGAS, kanamycin growth, BacTiter-Glo, 6 h; 300,000 compounds, 1.3% hits;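 active means mean replicate score, as percent of positive control median, at least 50; inconclusive means mean below 50 but one replicate at or above 50; inactive means mean and every replicate below 50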;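 further: strain carries kanamycin resistance gene driven by streptokinase promoter and grows in 40 µg/ml kanamycin; loss of luminescence reflects streptokinase promoter inhibition or plain growth inhibition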
CSC inhib = cancer stem cell inhibition | cancer stem cell-like cells viability, luminescence | 300,000 compounds, 1.1% hits | inhibition, % at 7.5 µM; in the data active means inhibition above about 75%; inconclusive means no clear call, values can overlap the other calls; tested in HMLE shEcad cells
Mdm2 MdmX PPI = inhibitors of human Mdm2/MdmX interaction; SaOS-2 split-luciferase Mdm2/MdmX complementation, luminescence; inhibition, % at 8 µM; 330,000 compounds, 3% hits; AID 485346;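 active means inhibition of at least 50% at 8 µM in the primary screen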
Target sequence (O15151 whole entry, looked up): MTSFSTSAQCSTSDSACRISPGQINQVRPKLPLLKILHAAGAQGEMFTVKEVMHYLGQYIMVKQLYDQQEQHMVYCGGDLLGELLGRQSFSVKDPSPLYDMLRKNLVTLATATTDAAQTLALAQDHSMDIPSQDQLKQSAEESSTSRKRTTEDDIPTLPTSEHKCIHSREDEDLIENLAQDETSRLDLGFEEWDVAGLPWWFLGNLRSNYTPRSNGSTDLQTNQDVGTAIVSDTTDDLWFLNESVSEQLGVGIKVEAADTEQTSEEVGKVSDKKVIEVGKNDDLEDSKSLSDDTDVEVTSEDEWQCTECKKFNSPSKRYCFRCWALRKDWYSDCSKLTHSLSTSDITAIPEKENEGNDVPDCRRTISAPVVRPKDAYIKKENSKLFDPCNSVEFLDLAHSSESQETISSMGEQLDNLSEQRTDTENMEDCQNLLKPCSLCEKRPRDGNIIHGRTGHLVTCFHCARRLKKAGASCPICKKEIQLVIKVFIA
Target sequence (Q00987 whole entry, looked up): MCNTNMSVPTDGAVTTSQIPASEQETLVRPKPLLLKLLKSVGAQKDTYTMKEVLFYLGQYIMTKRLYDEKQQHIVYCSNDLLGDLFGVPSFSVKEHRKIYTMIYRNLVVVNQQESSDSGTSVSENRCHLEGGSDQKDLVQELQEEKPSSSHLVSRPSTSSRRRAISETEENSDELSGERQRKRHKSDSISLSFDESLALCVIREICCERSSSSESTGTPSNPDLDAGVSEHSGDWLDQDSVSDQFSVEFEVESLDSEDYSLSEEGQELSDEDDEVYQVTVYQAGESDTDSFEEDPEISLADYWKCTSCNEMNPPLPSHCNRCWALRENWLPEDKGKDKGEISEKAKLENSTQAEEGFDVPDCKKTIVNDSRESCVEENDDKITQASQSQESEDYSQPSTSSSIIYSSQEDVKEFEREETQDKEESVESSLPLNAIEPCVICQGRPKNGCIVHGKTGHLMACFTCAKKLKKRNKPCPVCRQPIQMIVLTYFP
Hits are given with their value; . = inactive; ? = inconclusive; / = no result given. Shown are actives, neighbours in structure and some others; about 5.4% of the full set was active somewhere.

SMILES	MPTP inh	Calb FLC	Beta apoptosis	SKKanGAS inh	CSC inhib	Mdm2 MdmX PPI
O=C(COc1ccc2ccc(=O)oc2c1)Nc1ccc2c(c1)OCCO2	.	.	.	.	.	.
CCc1ccc(-n2cnc3cc(C(=O)NCC(OC)OC)ccc32)cc1	.	.	.	.	.	.
CC1COc2c(N3CCN(C)CC3)c(F)cc3c(=O)c(C(=O)O)cn1c23 (configuration not stated)	/	.	.	95	.	.
COc1ccc(NC(=O)COc2ccc(CNCCCN3CCOCC3)cc2OC)cc1	.	.	.	.	.	.
COc1ccc(NC(=O)c2cccc(N3C(=O)C4CC=C(C)CC4C3=O)c2)c(OC)c1 (configuration not stated)	.	.	.	.	/	.
O=S(=O)(Nc1ccc(O)c2ccccc12)c1ccc(F)cc1	.	.	.	.	.	.
O=C(Nc1nnc(-c2ccccn2)o1)c1cccc(Cl)c1	.	.	.	83	.	.
O=C(N/N=C/c1cn(-c2ccccc2)nc1-c1ccc(F)cc1)c1ccc(Br)o1	.	.	110	.	.	.
O=C(Nc1ccccc1SCC1CSc2nc3ccccc3c(=O)n21)c1ccccc1 (configuration not stated)	.	.	.	.	.	.
COc1ccc2sc(-c3ccc(SC)cc3)c(C#CC(C)(C)O)c2c1	.	/	.	/	105	.
CC(C)(CN1CCN(C(c2ccccc2)c2ccccc2)CC1)NS(=O)(=O)c1ccccc1	.	.	.	.	98	.
CC(C)c1cccc(C(C)C)c1OC(=O)[C@H]1OC(C(C)(C)C)=C[C@@H]1c1ccccc1	.	/	111	/	.	.
CC1(C)C2([N+](=O)[O-])CN3CC1([N+](=O)[O-])CN(C2)C3C(O)C(O)C(O)CO (configuration not stated)	.	.	.	.	.	.
CCOc1ccc(NC(=O)COC(=O)c2ccc3ncsc3c2)cc1OCC	.	/	/	/	/	.
CCOC(=O)N1CCN(c2ccc(S(=O)(=O)N(Cc3ccccc3)Cc3ccccc3)cn2)CC1	.	.	104.4	.	.	.
COc1cc(NC(=O)C2CCCN2C(=O)OCc2ccccc2)cc(OC)c1 (configuration not stated)	.	.	.	.	.	.
NC(=O)c1c(NC(=O)c2ccccc2F)sc2c1CCCC2	.	82	.	.	.	.
CCOC(=O)N1CCN(C(=O)c2cc(OC)cc(OC)c2)CC1	.	.	/	.	/	.
COc1ccc(C(=O)Nc2ccccc2-c2nnn(CC(=O)N3CCOCC3)n2)cc1	.	.	.	.	.	.
Cc1cccc(-c2nnc(NC(=O)c3ccc(Cl)cc3)o2)c1	.	?	.	122	89	.
CC(C)=CC(=O)Nc1c(C)cc(C)cc1Cl	.	.	.	.	.	.
Oc1ccc(/C=N/Nc2ccnc3cc(Cl)ccc23)cc1O	.	100	.	.	.	.
CNc1nc(-c2ccccn2)nnc1-c1ccccc1	.	.	.	.	.	.
COc1ccc(-c2cc(C(=O)OCC(=O)c3c(N)n(C)c(=O)n(C)c3=O)c3ccccc3n2)cc1	.	.	.	.	.	.
O=c1c(/C=N/OCc2ccc(Cl)cc2Cl)c[nH]n1-c1cccc(Cl)n1	.	.	.	.	93.5	.
SMILES	MPTP inh	Calb FLC	Beta apoptosis	SKKanGAS inh	CSC inhib	Mdm2 MdmX PPI
N#C/C(=C(/O)CSc1ccccn1)c1nc2ccccc2s1	.	.	.	.	.	.
CSc1nc2ccc(NC(=O)c3ccc(F)c(F)c3)cc2s1	.	.	/	.	.	.
N#C/C(=C(/O)c1ccc([N+](=O)[O-])o1)c1nc2ccccc2[nH]1	.	.	.	71.9	.	.
COC(=O)CC(NC(=O)c1ccco1)c1cccc2ccccc12 (configuration not stated)	.	.	.	.	.	.
COc1ccc2ccc3c(c2c1)N=C[C@]1(O3)N(C)c2ccccc2C1(C)C	.	.	.	56	.	.
CC(=O)Nc1ccc(NC(=O)CSc2ccc3nnc(CCNS(=O)(=O)c4ccc(C)cc4)n3n2)cc1	.	77	.	.	.	.
C[C@H](NC(=O)c1ccccc1)C(=O)N1CCN(Cc2ccc3c(c2)OCO3)CC1	.	/	.	/	.	.
COc1ccc(OC)c(S(=O)(=O)N2CCCCC2C(=O)O)c1 (configuration not stated)	.	.	.	.	.	.
Cc1ccccc1-n1cnc2cc(NCc3cccs3)ccc21	.	.	.	50	.	.
COc1ccc(NC(=O)N2CCCC(c3nc(-c4ccc(C(C)C)cc4)no3)C2)cc1 (configuration not stated)	.	.	.	.	95.9	.
O=C(Nc1nnc(-c2cccs2)o1)c1ccc(S(=O)(=O)N2CCOCC2)cc1	.	.	.	.	.	.
CC1(C)CC(=O)C2=C(C1)OC1=C(C(=O)CC(C)(C)C1)C2c1cc([N+](=O)[O-])cc([N+](=O)[O-])c1O	.	91	/	.	.	.
CC(=O)N1CCN(c2ccc(S(=O)(=O)NCCN(C(C)C)C(C)C)cc2[N+](=O)[O-])CC1	.	.	.	.	.	.
Cc1nn2c(Nc3ccc(F)cc3)c3c(nc2c1-c1ccccc1)CCC3	.	.	.	.	.	.
COc1ccc(C(=O)NNC(=S)NC(=O)c2ccc(F)cc2)cc1Br	.	.	.	103	.	.
COc1cc(C(=O)OC2CC3CCC2(C)C3(C)C)ccc1OC(C)=O (configuration not stated)	.	.	/	.	81	.
Cc1cc(C)nc(-n2nc(C)cc2Nc2ccccc2)n1	.	.	85	79	.	.
CN(C)S(=O)(=O)c1ccc(Cl)c(NC(=O)CN2CCc3ccccc3C2)c1	.	.	.	.	.	.
c1ccc2c(c1)nc(Nc1ccc(N3CCCCC3)cc1)c1nncn12	.	.	.	59	.	.
O=C(O)c1ccccc1CSc1nnnn1-c1ccccc1	.	.	.	.	.	.
O=C(CNC(=O)C(c1ccccc1)c1ccccc1)N/N=C\c1cccc(O)c1	.	.	.	.	.	.
COc1ccc(C(=O)NCCN2CCOCC2)c(OC)c1OC	.	70	.	.	.	.
CCn1c(-c2ccccc2)c[nH]c1=S	.	.	.	72.5	/	.
COc1cccc(-c2sc3ccc(OC)cc3c2C#CC(C)(C)O)c1	.	/	.	/	118	.
O=C(CSc1nc2cc(Cl)ccc2s1)c1cc2ccccc2o1	.	.	.	.	.	.
SMILES	MPTP inh	Calb FLC	Beta apoptosis	SKKanGAS inh	CSC inhib	Mdm2 MdmX PPI
COC(=O)c1cc(-c2ccc(Br)cc2)c2c(=O)[nH]c(=O)n(C)c2n1	.	.	.	62	.	.
COc1ccc(CN(C)CC(=O)Nc2cc3oc4ccccc4c3cc2OC)c(OC)c1	.	.	.	.	84	.
COc1ccc(NS(=O)(=O)c2ccc(O)c(C(=O)OCC(=O)NC(C)C3CC4CCC3C4)c2)cc1 (configuration not stated)	.	.	/	.	/	.
CCOC(=O)CC(/C(C)=N\O)c1ccccc1 (configuration not stated)	.	99	.	.	.	.
NNC(=O)c1cc2c(s1)-c1cc(Cl)ccc1SC2	.	.	.	.	.	.
Cc1cccc2cc(-c3ccccc3)c(-c3ccccc3)c[n+]12	.	.	99	.	.	/
